Experimental findings from PubChem BioAssay (NCI) are described below.

Among the test systems are NCI-H23 lung; NCI-H226 lung; NCI-H322M lung; HOP-62 NSCLC; NCI-H460 lung; NCI-H522 lung; A549/ATCC NSCLC; 786-0 renal; COLO 205 colon.
Test in all cases: NCI-60 one-dose screen, 48 h (100 = growth as untreated, 0 = no growth, -100 = all killed)
What all share (conditions): 10 µM unless noted

SMILES strings stand for the structures. The panel holds about 83,000 compounds, 20% with a hit somewhere; the sample as a whole holds those more often.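 Interpretation: 100, growth as untreated; towards 0, rising growth inhibition; 0, no net growth; 0 to -100, cell death. Compounds scoring below 10 were considered active.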 Values without a mark were called inactive. Calls of active or inactive are those of the source.

For the compound `CCCn1cnc2c(c1=N)C(c1ccc(Cl)cc1)c1sc3c(C)cccc3c1O2` (configuration not stated), the growth was 20.5% in the assay on NCI-H23 lung; 62% in the assay with NCI-H226 lung; 43.8% in the assay on NCI-H322M lung; 44.2% in the assay with HOP-62 NSCLC; 9.41% (active) in the assay on NCI-H460 lung; -5.59% (active) with NCI-H522 lung. Further, the growth in the assay on A549/ATCC NSCLC was 29.1%; in the assay with 786-0 renal, 33.8%; with COLO 205 colon, 1.53% (active).
For the compound `Cc1ccc2sc3c(c2c1)OC(N)=C(C#N)C3c1ccc(Cl)cc1` (configuration not stated), the growth with NCI-H23 lung is 86.2%; in the assay on NCI-H226 lung, 68%; in the assay with NCI-H322M lung, 99%; in the assay on HOP-62 NSCLC it was 79.6%; in the assay with NCI-H460 lung, 56.2%; with NCI-H522 lung, 58.2%. Besides, the growth in the assay with A549/ATCC NSCLC was 96.9%; with 786-0 renal, 102%; with COLO 205 colon it was 96.7%.
For `C=C(C=O)[C@@H]1CC[C@]2(CO)CC[C@]3(C)[C@H](CC[C@@H]4[C@@]5(C)CCCNC(C)(C)[C@@H]5CC[C@]43C)[C@@H]12`, the growth in the assay with NCI-H23 lung was 63.5%; in the assay with NCI-H226 lung it was 76.5%; in the assay on NCI-H322M lung, 95.8%; in the assay with HOP-62 NSCLC, 88.9%; in the assay on NCI-H460 lung, 86%; in the assay on NCI-H522 lung, 77.6%. Moreover, the growth with A549/ATCC NSCLC is 81.1%; in the assay on 786-0 renal, 94.3%; in the assay on COLO 205 colon, 77.3%.
With `CC(C)c1ccc(NCc2cn(-c3ccc(C(=O)O)cc3)nc2-c2cc(C(F)(F)F)cc(C(F)(F)F)c2)cc1`, the growth in the assay with NCI-H23 lung was 83.2%; in the assay on NCI-H226 lung, 85.8%; in the assay on NCI-H322M lung, 85.1%; in the assay on HOP-62 NSCLC it was 94.9%; in the assay on NCI-H460 lung, 83%; in the assay on NCI-H522 lung it was 85%. Further, the growth with A549/ATCC NSCLC is 79.8%; in the assay on 786-0 renal, 90.7%; in the assay on COLO 205 colon, 96.5%.
In the case of `CN1CCN(c2nc(-c3csc(-c4ccccc4)n3)cc3ccccc23)CC1`, the growth with NCI-H23 lung is 66.7%; with NCI-H226 lung, 97.7%; in the assay on NCI-H322M lung, 72.9%; in the assay with HOP-62 NSCLC it was 70.2%; in the assay on NCI-H460 lung, -26.1% (active); in the assay with NCI-H522 lung, 37.1%. The growth is 53.8% with A549/ATCC NSCLC, 46.4% with 786-0 renal and -84.4% (active) with COLO 205 colon.
Regarding `Cc1nn(-c2ccccc2)c2ncnc(N/N=C/c3ccccc3O)c12`, the growth in the assay on NCI-H23 lung was 14.3%; in the assay on NCI-H226 lung it was 14.8%; with NCI-H322M lung it was 14.1%; in the assay on HOP-62 NSCLC, 10.2%; with NCI-H460 lung, 6.19% (active); with NCI-H522 lung, 23.1%. Moreover, the figures for the growth in the assay with A549/ATCC NSCLC, in the assay with 786-0 renal and in the assay on COLO 205 colon were 11.7%, 11% and 10.5%, respectively.
For the compound `CCO/C=N/C1=C(C#N)C(c2ccc(OC)cc2)c2sc3c(CC)cccc3c2O1` (configuration not stated), the growth is 32.2% with NCI-H23 lung; 61.8% in the assay on NCI-H226 lung; 42.2% in the assay with NCI-H322M lung; 54.8% in the assay on HOP-62 NSCLC; 9.18% (active) in the assay with NCI-H460 lung; 18.6% in the assay with NCI-H522 lung. Also, the growth with A549/ATCC NSCLC is 47.1%; with 786-0 renal, 48.7%; with COLO 205 colon, 34.4%.
Turning to `CC[C@@H](CO)Nc1ccc2ncc(C#Cc3cncc(C(=O)Nc4ccc(CN5CCN(C)CC5)c(C(F)(F)F)c4)c3)n2n1`, the growth in the assay with NCI-H23 lung was -71.5% (active); with NCI-H226 lung, -39.4% (active); with NCI-H322M lung it was -30.1% (active); with HOP-62 NSCLC, -71.7% (active); in the assay on NCI-H460 lung, -88.8% (active); in the assay with NCI-H522 lung, -76.1% (active). The growth in the assay with A549/ATCC NSCLC was -35.3% (active); in the assay with 786-0 renal, -96.8% (active); with COLO 205 colon, -87.2% (active).
Regarding `CN(C)CCN(C)c1ccc2ncc(C#Cc3cncc(C(=O)Nc4ccc(CN5CCN(C)CC5)c(C(F)(F)F)c4)c3)n2n1`, the growth in the assay with NCI-H23 lung was -66.4% (active); with NCI-H226 lung, 64.3%; in the assay with NCI-H322M lung it was 89%; with HOP-62 NSCLC, 33.6%; in the assay with NCI-H460 lung it was -76% (active); in the assay with NCI-H522 lung, 97%. The growth was -40.5% (active) with A549/ATCC NSCLC, 90.9% with 786-0 renal and 25.1% in the assay with COLO 205 colon.
On to `C=C=COc1cccc(/C(N)=N/C(N)=N/c2nc3ccccc3s2)c1`, for which the growth with NCI-H23 lung is 75.9%; with NCI-H226 lung, 83.7%; with NCI-H322M lung, 103%; in the assay on HOP-62 NSCLC, 101%; in the assay on NCI-H460 lung, 93.9%; in the assay with NCI-H522 lung, 97%. The growth in the assay on A549/ATCC NSCLC was 104%; with 786-0 renal, 90.3%; with COLO 205 colon it was 112%.
`CCOc1ccc(C(=O)Nc2ncc(Cc3ccc(F)cc3)s2)cc1`: the growth in the assay with NCI-H23 lung is 28.4%; in the assay on NCI-H226 lung, 40.1%; in the assay with NCI-H322M lung, 55.3%; in the assay with HOP-62 NSCLC, 33.7%; with NCI-H460 lung, 7.15% (active); in the assay on NCI-H522 lung it was 10.8%. For the same compound, the growth with A549/ATCC NSCLC is 33.6%; in the assay on 786-0 renal, 39.3%; in the assay with COLO 205 colon it was -21.9% (active).
Consider `C[C@@H]1C[C@H]2C(=O)O[C@@H](C)C(NC(=O)[C@H](Cc3cc(F)cc(F)c3)NC(=O)Nc3ccc(C4CC4)cc3F)C(=O)N3CCC[C@H]3C(=O)N3CCCC[C@H]3C(=O)N[C@@H](CO)C(=O)N2C1` (some centres not stated), for which the growth was 34% with NCI-H23 lung; -5.28% (active) in the assay with NCI-H226 lung; 48.3% in the assay on NCI-H322M lung; 33.3% in the assay with HOP-62 NSCLC; 14.4% with NCI-H460 lung; 13.2% in the assay on NCI-H522 lung. The figures for the growth with A549/ATCC NSCLC, in the assay with 786-0 renal and in the assay on COLO 205 colon were 25.7%, 40.4% and -38.3% (active), respectively.
Turning to `Cc1ccc(S(=O)(=O)NCCNc2nc(Nc3ccc(N4CCN(C)CC4)cc3)nc3ccsc23)cc1`, the growth in the assay on NCI-H23 lung was 100%; with NCI-H226 lung, 104%; with NCI-H322M lung, 110%; with HOP-62 NSCLC it was 112%; in the assay on NCI-H460 lung, 96.4%; in the assay with NCI-H522 lung, 109%. The growth in the assay on A549/ATCC NSCLC was 93.8%; in the assay on 786-0 renal, 91.3%; with COLO 205 colon it was 113%.
